{
  "source": "PubChem BioAssay (NCATS)",
  "note": "Results filed as inconclusive are left out. Values without a mark were called inactive. Calls of active or inactive are those of the source. Calls follow the shape of the full dose curve.",
  "data": [
    {"biological_target": "Retinoic acid receptor RXR-alpha (Homo sapiens) (UniProt P19793)", "sequence (P19793 whole entry, looked up)": "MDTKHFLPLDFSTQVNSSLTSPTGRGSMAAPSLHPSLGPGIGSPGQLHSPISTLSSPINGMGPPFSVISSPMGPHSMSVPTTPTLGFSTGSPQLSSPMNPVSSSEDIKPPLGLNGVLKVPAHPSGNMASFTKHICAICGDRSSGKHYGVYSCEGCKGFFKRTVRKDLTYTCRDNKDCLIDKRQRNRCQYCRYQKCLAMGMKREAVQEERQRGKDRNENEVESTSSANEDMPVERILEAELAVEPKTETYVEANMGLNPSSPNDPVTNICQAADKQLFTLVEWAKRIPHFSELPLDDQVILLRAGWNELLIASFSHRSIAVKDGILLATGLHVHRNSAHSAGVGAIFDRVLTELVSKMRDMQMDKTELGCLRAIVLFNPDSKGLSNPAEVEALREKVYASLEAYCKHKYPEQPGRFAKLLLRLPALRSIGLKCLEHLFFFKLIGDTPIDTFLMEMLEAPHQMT", "assay": "qHTS assay for small molecule agonists of retinoid X receptor alpha signaling (AID 588544)", "settings": "HEK293T RXRa-UAS-bla, beta-lactamase reporter, 18 h; series mostly up to 76.7 µM; activation: at the top concentration", "excerpt": "NIH Chemical Genomics Center [NCGC] U.S. Environmental Protection Agency [EPA] National Institutes of Environmental Health Sciences [NIEHS] National Toxicology Program [NTP] NCGC Assay Overview The Retinoid X receptor (RXR), a nuclear hormone receptor is expressed in liver, spleen, placenta, epidermis, central nervous system. These receptors are able to form homo and heterodimers with other nuclear receptors and due to this heterodimerizing ability, RXR functions as master regulators producing diverse physiological effects. Three subtypes of RXR exist; alpha, beta and gamma. Retinoid X receptor alpha (RXR-alpha) has potential roles in metabolic signaling pathways, skin alopecia, dermal cysts, cardiac development, insulin sensitization etc. Therefore screening environmental chemicals on RXR-alpha signaling can be used for the studies focused on such therapeutic applications.\nNCGC Assay Protocol Summary Using a beta-lactamase reporter-gene under control of Retinoid X receptor--alpha (RXR-alpha) response element, a cell-based assay [GeneBLAzer (RXR-alpha -UAS-bla assay developed by Invitrogen] was used to measure RXR-alpha ligands signaling. GeneBLAzer RXR-alpha -UAS-bla HEK293T cells were used with assay medium containing 2% charcoal-stripped FBS. The assay was performed in clear bottom black Greiner 1536-well plates. 9-cis-retinoic acid was used in the screen as the positive control. Library compounds were measured for their ability to stimulate the reporter gene activity. Compounds were screened in a titration series in 1536-well format. The fluorescence intensity (405 nm excitation, 460/530 nm emission) was measured using an EnVision plate reader. Data was normalized relative to 9-cis-retinoic acid control (500 nM, 100%), and DMSO only wells (basal, 0%). Concentration-response titration points for each compound were fitted to the Hill equation yielding concentrations of half-maximal stimulation (EC50) and maximal response (efficacy) values. qHTS protocol for RXR-alpha beta-lactamase assay in agonist mode [Step] [Parameter] [Value] [Description] 1. Reagent; 6 uL; 2500 cells/well 2. Incubation; 37 C for 4 hrs 3. Compounds; 23 nL; 0.59 nM to 92 uM 4. Controls (9-cis-retinoic acid); 23 nL, - One column with dose response, start 38 uM, 1:3 dilutions in duplicates - Final concentrations of 500 nM and 50 nM in two columns 5. Incubation; 37 C for 18 hrs 6. Detection reagent; 1 uL of CCF4-dye 7. Incubation; RT for 2 hrs 8. Detection; Fluorescence; Envision plate reader", "units": {"activation": "%"}, "values": [
      {"smiles": "O=C(/C=C/c1ccc(O)c(O)c1)OC1C[C@](O)(C(=O)O)C[C@@H](O)[C@H]1O", "note": "(some centres not stated)", "outcome": "inactive"},
      {"smiles": "Cc1ccc(S(=O)(=O)Oc2ccc(N=Nc3ccc(-c4ccc(N=Nc5c(O)ccc6cc(S(=O)(=O)O)cc(S(=O)(=O)O)c56)c(C)c4)cc3C)cc2)cc1", "activation": 6.7},
      {"smiles": "CCCCCC/C(C=O)=C\\c1ccccc1", "activation": -2.23},
      {"smiles": "O=Cc1ccc(Cl)c(Cl)c1", "activation": -2.29},
      {"smiles": "O=C=Nc1ccc(Cc2ccc(N=C=O)cc2)cc1", "outcome": "inactive"},
      {"smiles": "c1ccc2c(c1)ccc1cc3c(ccc4ccccc43)cc12", "activation": 4.06},
      {"smiles": "Cc1cccc(O)c1C", "activation": 13.6},
      {"smiles": "CC1CCC(C(C)C)C(O)C1", "note": "(configuration not stated)", "activation": -2.99},
      {"smiles": "C=C(C)c1ccccc1", "activation": 6.8},
      {"smiles": "CN1[C@H]2CC(OC(=O)[C@H](CO)c3ccccc3)C[C@H]1[C@H]1O[C@H]12", "note": "(some centres not stated)", "outcome": "inactive"},
      {"smiles": "ClC1=C(Cl)C(Cl)(Cl)C(Cl)=C1Cl", "outcome": "inactive"},
      {"smiles": "Cc1cc(Nc2ccc(O)cc2)ccc1N", "activation": 2.7}
    ]}
  ]
}
